A selection: hits, their analogues and other compounds. The true share with any hit is near 4%.
Mtb FBA inh: inhibits M. tuberculosis FBA enzyme | inhibition, % at 1 µM | 360,000 tested, 2.3% active | purified M. tuberculosis FBA, fluorescence read-out;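 also: 0% = vehicle and 100% = reference inhibitor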
Rv3671c protease: inhibits the M. tuberculosis serine protease Rv3671c. P9WHR9. inhibition, % at 5.96 µM. 320,000 tested, 0.048% active. AID 2606; in the data active = inhibition above about 38%;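 also: extracellular domain of Rv3671c used as enzyme; 0% = enzyme with DMSO and 100% = no enzyme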
RecA intein inh: Mtb RecA intein splicing inhibition; cell-free RecA intein splicing, fluorescence; P9WHJ3; inhibition, % (concentration not given with the values); AID 2221; 290,000 tested, 0.75% active; in the data active = inhibition above about 30%;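 also: 0% = vehicle wells and 100% = reference inhibitor control wells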
Mtb bLac sens: beta-lactam sensitization of Mtb H37Rv. M. tuberculosis H37Rv growth with meropenem, percent inhibition. inhibition, % at 25 µM. 330,000 tested, 0.27% active. AID 434955; call rule not given here;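 also: growth measured after seven days incubation then overnight dye step; 0% = bacteria only wells and 100% = bacteria with antibiotic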
Mtb UGM inh: Mtb UDP-galactopyranose mutase inhibition; P9WIQ1; purified UGM, fluorescence polarization probe displacement; inhibition, % at 10 µM; 320,000 tested, 0.06% active; AID 504406; in the data active = inhibition above about 10%, passing the limit was not always enough
Target sequence (P9WIQ1 whole entry, looked up): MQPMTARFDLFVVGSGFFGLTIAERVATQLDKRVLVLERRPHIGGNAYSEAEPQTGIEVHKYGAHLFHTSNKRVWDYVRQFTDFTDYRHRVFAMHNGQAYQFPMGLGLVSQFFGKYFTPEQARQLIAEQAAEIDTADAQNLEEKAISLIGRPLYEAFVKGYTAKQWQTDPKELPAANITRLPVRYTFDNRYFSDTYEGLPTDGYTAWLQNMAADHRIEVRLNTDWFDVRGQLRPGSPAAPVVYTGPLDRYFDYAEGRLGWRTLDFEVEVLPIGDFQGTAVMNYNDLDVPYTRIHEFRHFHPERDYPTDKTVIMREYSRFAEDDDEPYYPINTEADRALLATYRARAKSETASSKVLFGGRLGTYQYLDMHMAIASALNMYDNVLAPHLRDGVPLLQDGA
GDH-TPI counter-1: GDH-TPI coupled enzyme inhibition counter-screen; GDH-TPI coupled enzyme counterscreen, NADH absorbance; inhibition, % at 4.8 µM; 360,000 tested, 1.2% active; in the data active = inhibition above about 30%;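 also: 0% = DMSO wells and 100% = wells lacking the enzyme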
Mtb FBA inh conf: confirmation of M. tuberculosis fructose-bisphosphate aldolase inhibitors; shares compounds with Mtb FBA inh; purified M. tuberculosis FBA, fluorescence read-out; inhibition, % at 1 µM; 5,600 tested, 78% active; AID 651616;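 also: 0% = vehicle wells and 100% = reference inhibitor wells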
GDH-TPI counter-2: inhibits GDH-TPI coupling enzymes, flagging Mtb FBA hits | 5,600 tested, 81% active | GDH-TPI coupled enzyme counterscreen, fluorescence | AID 652141 | shares compounds with Mtb FBA inh | inhibition, % at 1 µM; in the data active = inhibition above about 10%
An asterisk follows results filed as active; . = no result shown; + = active, no number. Rule as the data show it, unless noted: active = inhibition above about 27%; inactive = the rest.

SMILES	Mtb FBA inh	Rv3671c protease	RecA intein inh	Mtb bLac sens	Mtb UGM inh	GDH-TPI counter-1	Mtb FBA inh conf	GDH-TPI counter-2
FC(F)(F)Oc1ccccc1C(c1nnnn1-c1ccc2c(c1)OCCO2)N1CCN(C/C=C/c2ccccc2)CC1 (configuration not stated)	-2	.	.	.	.	.	.	.
COc1ccc(N(CC(=O)NCc2ccc3c(c2)OCO3)S(=O)(=O)c2ccc(O)c(C(=O)O)c2)cc1	0	.	.	.	.	-4	.	.
O=c1c2ccccc2oc2ccccc12	2	.	.	.	.	12	.	.
Cc1cc(OCC(=O)N2CCC(C(=O)O)CC2)c2c3c(c(=O)oc2c1)CCCC3	77*	-1	.	-1	5	6	131*	82*
COc1ccc(C)cc1NC(=O)NNC(=O)C(C)Oc1ccc([N+](=O)[O-])cc1 (configuration not stated)	2	3	0	72	-2	8	.	.
COc1ccccc1C1C=C(c2ccc(Cl)cc2)Nc2nc(NS(C)(=O)=O)nn21 (configuration not stated)	.	0	-99	8	-1	.	.	.
COc1ccc2cc(C(=O)NCc3ccccc3CN3CCCC3)ccc2c1	33*	-21	.	1	3	9	115*	104*
COc1ccccc1CNC(=O)COC(=O)c1nccnc1N	48*	-4	1	1	2	0	9	-6
CCOC(=O)c1cc(S(=O)(=O)N(C)Cc2ccccc2)cn1C	1	10	1	1	-1	8	.	.
CCCCn1c(N)c(C(=O)NCCN2CCOCC2)c2nc3ccccc3nc21	80*	3	-235	1	-2	11	+	+
Cc1cc(C(=O)N2CCC2(C)C(=O)NS(=O)(=O)c2cccc(OC(F)F)c2)nn1C (configuration not stated)	-1	.	.	.	.	8	.	.
CCCNC(=O)c1cn(CC)c2cc(N3CCN(C(=O)c4ccco4)CC3)c(F)cc2c1=O	80*	-6	-6	87	1	10	142*	113*
Nc1ncnc2c(C3OC(CO)C(O)C3O)scc12 (configuration not stated)	74*	.	.	.	.	10	180*	119*
CCCCN1CC(=O)N2[C@H](c3ccc(Cl)cc3)[C@@H]3C(=O)N(CC)C(=O)[C@@H]3[C@]2(C)C1=O	4	-6	1	6	3	12	.	.
N#CC1=C(N)OC2=C(C(=O)CCC2)C1c1ccc(OC(=O)N2CCOCC2)cc1 (configuration not stated)	1	9	0	-5	-5	-7	.	.
CCCCc1cc(=O)oc2cc(C)cc(OC(C)C(=O)NCC3CCC(C(=O)O)CC3)c12 (configuration not stated)	79*	-4	.	-13	0	7	1	-5
Cc1c(C)c2ccc(OC(C)C(=O)NCc3ccccn3)cc2oc1=O (configuration not stated)	87*	-2	-3	-3	-2	12	155*	121*
Cn1nnnc1Sc1ncnc2scc(-c3ccc(Cl)cc3)c12	2	-2	.	63	5	-2	.	.
COCc1cc(C)[nH]c(=O)c1C#N	66*	6	-18	-9	2	18	53*	41*
Cn1cccc2[nH]c(=O)nc1-2	37*	7	0	-5	0	9	78*	54*
Cc1nc2scc(-c3ccc(C(C)C)cc3)c2c(=O)n1N	3	6	1	3	6	-1	.	.
Cc1ccc(S(=O)(=O)Nc2ccc(N3CCN(C)CC3)nc2)cc1	0	8	-2	-6	1	-2	.	.
COc1ccc(NC(=O)CC2C(=O)N(C)C(=S)N2Cc2ccc3c(c2)OCO3)cc1 (configuration not stated)	80*	0	-1	-10	-2	5	39*	33*
C/C(N)=C(/C#N)C(=O)CSc1nc2ccccc2c(=O)n1CCCOC(C)C	-3	-4	2	2	-1	2	.	.
CN1CCN(c2ccccc2NC(=O)c2cc3c(s2)-c2ccccc2OC3)CC1	4	-2	-5	94	0	5	.	.
Cn1cc(C(=O)N2CCN(C(=O)c3ccco3)CC2)c2c3ccccc3n(C)c2c1=O	37*	-12	-3	-6	-1	15	-2	-3
